Sampled rows, rich in hits. Any-hit rate of the full collection: about 3.7%.
tim23-1 inh: growth inhibitors of tim23-1 mutant yeast, primary screen, luminescence, uHTS | S. cerevisiae tim23-1 growth, BacTiter-Glo luminescence, 24 h | inhibition, % at 20 µM | actives 1.3% (n = 330,000) | AID 463212, 2010;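 active = growth inhibition of the mutant yeast at or above 50%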;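 note: temperature-sensitive mutant grown at 25 °C; plate controls were DMSO-treated mutant yeast for no effect and medium wells lacking yeast for full effect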
PfHsp90 yeast 2: growth inhibition of PfHsp90-expressing yeast, primary screen, antimalarial PfHsp90 inhibitor project, S. cerevisiae, BacTiter-Glo luminescence, single point, set 2. actives 0.32% (n = 310,000). inhibition, % at 9.4 µM. BacTiter-Glo ATP, 48 h; yeast lacking PDR1 and PDR3 efflux regulators. AID 504621, 2011;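 active = every replicate shows inhibition above about 80%, whatever the replicate mean, limit read from the data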;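 note: 0% = DMSO neutral controls and 100% = 20 µM radicicol positive controls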
NALP3 yeast inh: NALP3 inflammasome inhibitors in reconstituted yeast, primary screen, luminescence, uHTS; actives 0.39% (n = 330,000); inhibition, % at 10 µM; Yeast reconstituted NLRP3/ASC/caspase-1, beta-gal luminescence, 24 h;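 active = inhibition of 50% or more; inactive = inhibition below 50%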;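 note: plate controls were induced DMSO wells for no effect and uninduced yeast grown without galactose for full effect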
TIM10 inh: growth inhibitors of isogenic TIM10 control yeast, primary screen, counter-screen for tim10-1 yeast inhibitor project, luminescence, uHTS; S. cerevisiae TIM10 strain growth, BacTiter-Glo luminescence, 24 h; inhibition, % at 10 µM; actives 1.4% (n = 330,000); AID 463195, 2010;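 active = inhibition of 40% or more at the single tested concentration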;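 note: wild-type TIM10 isogenic control strain grown at permissive 25 °C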
tim10-1 inh: growth inhibitors of tim10-1 mutant yeast, primary screen, luminescence, uHTS; S. cerevisiae tim10-1 ts strain growth, BacTiter-Glo, 24 h; actives 2.2% (n = 330,000); AID 463190, 2010; inhibition, % at 20 µM;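 active = inhibition of at least 40%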;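 note: mutant grown at 25 °C; 0% = DMSO wells with yeast and 100% = wells holding no yeast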
TIM10 conf: growth inhibitors of wild-type TIM10 yeast, confirmation, counter-screen for tim10-1 synthetic lethality project, single concentration, luminescence, S. cerevisiae. shares compounds with TIM10 inh. actives 63% (n = 4,600). inhibition, % at 10 µM. S. cerevisiae tim10 strain growth, BacTiter-Glo luminescence, 24 h. AID 463215, 2010;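 active = inhibition of yeast growth at or above a set limit in either of two replicates at 10 µM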;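 note: this counterscreen used the strain with wild-type TIM10; 0% = yeast with DMSO and 100% = medium wells lacking yeast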
* = called active by the depositor.

`COc1ccc(CN(CC(=O)NCc2ccco2)C(=O)CNS(=O)(=O)c2ccc(C)cc2)cc1` gave tim23-1 inh 9, PfHsp90 yeast 2 -90, NALP3 yeast inh 8, TIM10 inh 5 and tim10-1 inh 2.
Screening Cc1cccc(OCCn2c(=S)[nH]c3ccccc32)c1 returned tim23-1 inh 37, PfHsp90 yeast 2 -2, NALP3 yeast inh 33, TIM10 inh 25 and tim10-1 inh 31.
Screening COCCn1c(C)cc(C(=O)COc2ncnc3ccc(Br)cc23)c1C returned tim23-1 inh 19, PfHsp90 yeast 2 24, NALP3 yeast inh 21, TIM10 inh 43*, tim10-1 inh 11 and TIM10 conf 22.
For CCC(=O)N(Cc1cc2cc(OC)ccc2[nH]c1=O)c1ccc(C)cc1 the results were tim23-1 inh 20, PfHsp90 yeast 2 11, NALP3 yeast inh 21, TIM10 inh -4 and tim10-1 inh 2.
For Cc1cccc(OCCC(=O)Nc2ccc(N3CCOCC3)cc2N2CCOCC2)c1 the results were tim23-1 inh 11, PfHsp90 yeast 2 -2, NALP3 yeast inh 6, TIM10 inh 15 and tim10-1 inh 13.
`O=C(O)Cc1cccc(=O)c(O)c1C(=O)O` gave PfHsp90 yeast 2 -5.
CCS(=O)(=O)c1ccc(-c2cccc(NC(=O)c3ccco3)c2)nn1 was read as tim23-1 inh 11, PfHsp90 yeast 2 1, NALP3 yeast inh 8, TIM10 inh -1 and tim10-1 inh 25.
Cc1cc2occ(CC(=O)NC3=NCCS3)c2cc1C(C)C was read as tim23-1 inh 4, PfHsp90 yeast 2 6, NALP3 yeast inh 4, TIM10 inh 40*, tim10-1 inh 33 and TIM10 conf 37*.
`COc1cccc(CN(c2ccccc2C(=O)O)S(=O)(=O)c2ccc(C)cc2)c1` gave PfHsp90 yeast 2 -41.
`COc1ccc(S(=O)(=O)n2nc(OC(=O)c3ccccc3Br)cc2N)cc1` gave tim23-1 inh 30, PfHsp90 yeast 2 7, NALP3 yeast inh 5, TIM10 inh 50*, tim10-1 inh 35 and TIM10 conf 19.
Screening Cc1ccc(C2CC(=O)C=C(Nc3ccc(Cl)cc3)C2)cc1 (stereo not drawn) returned tim23-1 inh 21, PfHsp90 yeast 2 9, NALP3 yeast inh 8, TIM10 inh 25 and tim10-1 inh 20.
Screening COc1ccc(C/C(N)=N/OC(=O)c2ccc(Cl)cc2)cc1 returned tim23-1 inh 43, PfHsp90 yeast 2 7, NALP3 yeast inh 21, TIM10 inh 49*, tim10-1 inh 40 and TIM10 conf 59*.
Cc1ccccc1NC(=O)C1CC(=O)N(c2ccc3c4c(cccc24)CC3)C1 (stereo not drawn) was read as tim23-1 inh 11, PfHsp90 yeast 2 -15, NALP3 yeast inh 22, TIM10 inh 7 and tim10-1 inh 4.
Screening CC(C)N(Cc1ccccc1)C(=S)NC(=O)C1(C)CC1(Cl)Cl (stereo not drawn) returned tim23-1 inh 19, PfHsp90 yeast 2 -8, NALP3 yeast inh 9, TIM10 inh 41*, tim10-1 inh 33 and TIM10 conf 33*.
Screening Cc1ccc2nc(N(CCCN(C)C)C(=O)c3ccc(S(=O)(=O)N4CCc5ccccc5C4)cc3)sc2c1 returned tim23-1 inh 36, PfHsp90 yeast 2 5, NALP3 yeast inh 24, TIM10 inh 45*, tim10-1 inh 38 and TIM10 conf 29.
`Cc1cc2n(n1)SC(Nc1cccc3ccccc13)N2` (stereo not drawn) gave tim23-1 inh 23, PfHsp90 yeast 2 4, NALP3 yeast inh 19, TIM10 inh 42*, tim10-1 inh 38 and TIM10 conf 23.
Cc1ccc2nc(-c3ccc4c(c3)NC(=O)CO4)cn2c1 was read as tim23-1 inh 35, PfHsp90 yeast 2 -11, NALP3 yeast inh 0, TIM10 inh 46*, tim10-1 inh 20 and TIM10 conf 45*.

Screens (PubChem BioAssay)
